Assay outcomes as filed in PubChem BioAssay.
CXXC DNA block = qHTS Fluorescence Polarization Assay for Inhibitors of MLL CXXC domain - DNA interaction; Histone-lysine N-methyltransferase 2A (Homo sapiens), Q03164; MLL-CXXC / FITC-HOXA9 DNA fluorescence polarization; Potency, µM (series often up to 115 µM), inactives show top-dose activity change, negative = inhibition, hits mostly inhibitors; hit rate 0.037% among 290,000; AID 2662, 2010; active = well fitted inhibition curve with a large enough effect in the polarisation, with a control signal flat, not every such curve was filed as active; inconclusive = small, poorly fitted or top-dose-only effect, or effect the other way, or a change in a side signal; inactive = no such curve, though single readings can be large or run the other way; the % refers to the polarisation; also: potency is read from the fitted curve at half-maximal effect
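Fluorescence polarization: 7 uM MLL-CXXC (stock) preincubated 5 min with compounds, then 50 nM fluorescein-HOX-A9 DNA (stock) added; 30 min ambient. Buffer 50 mM Tris-HCl pH 7.5, 50 mM NaCl, 1 mM DTT, 0.05% BSA.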
Menin-MLL FL inh = qHTS Assay for Inhibitors Targeting the Menin-MLL Interaction in MLL Related Leukemias: Competition With Fluorescein Labeled MLL-derived Peptide; AID 1766, 2009; Fluorescence polarization, fluorescein-MLL peptide displacement from menin; FP activity change, % at 61.4 µM; 290,000 tested, under 10 active; active = well fitted curve in the direction sought with a large enough effect in the polarisation, not every such curve was filed as active; inconclusive = small, poorly fitted or top-dose-only effect, or effect the other way, or a change in a side signal; inactive = no such curve, though single readings can be large or run the other way; the % refers to the polarisation; also: % of control where 0% means no effect
Menin-MLL TR inh = qHTS Assay for Inhibitors Targeting the Menin-MLL Interaction in MLL Related Leukemias: Competition With Texas Red Labeled MLL-derived Mutant Peptide; O00255; Menin + Texas Red MLL mutant peptide, fluorescence polarization; Potency, µM (series often up to 61.6 µM), inactives show top-dose FP activity change, negative = inhibition, most hits filed as inhibitors; hit rate 0.23% among 270,000; active = well fitted inhibition curve with a large enough effect in the polarisation, with a control signal flat, not every such curve was filed as active; inconclusive = small, poorly fitted or top-dose-only effect, or effect the other way, or a change in a side signal; inactive = no such curve, though single readings can be large or run the other way; the % refers to the polarisation; also: potency is read from the fitted curve at half-maximal effect; % of control where 0% means no effect
Target sequence (O00255 whole entry, looked up): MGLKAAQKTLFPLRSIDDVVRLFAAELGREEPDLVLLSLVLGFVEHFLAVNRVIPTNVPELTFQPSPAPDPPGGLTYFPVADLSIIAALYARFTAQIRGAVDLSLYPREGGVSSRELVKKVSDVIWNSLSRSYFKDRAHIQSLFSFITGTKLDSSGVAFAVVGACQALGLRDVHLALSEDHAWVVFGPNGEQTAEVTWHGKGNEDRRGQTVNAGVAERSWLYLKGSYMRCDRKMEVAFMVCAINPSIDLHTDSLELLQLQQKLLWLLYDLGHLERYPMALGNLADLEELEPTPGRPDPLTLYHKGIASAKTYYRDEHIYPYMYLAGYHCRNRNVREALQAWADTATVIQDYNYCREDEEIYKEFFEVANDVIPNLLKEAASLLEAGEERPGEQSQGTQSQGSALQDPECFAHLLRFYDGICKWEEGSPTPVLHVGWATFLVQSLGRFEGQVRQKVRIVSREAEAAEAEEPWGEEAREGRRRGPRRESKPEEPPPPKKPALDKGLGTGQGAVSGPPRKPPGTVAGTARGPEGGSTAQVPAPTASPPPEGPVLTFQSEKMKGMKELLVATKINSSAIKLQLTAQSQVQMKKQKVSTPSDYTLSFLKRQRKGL
GALK inh = qHTS Assay for Inhibitors of Human Galactokinase (GALK); Potency, µM (titrated, usually from 57.5 µM), inactives show at the top dose activity change, negative = inhibition, most hits filed as inhibitors; P51570; Purified GALK, Kinase-Glo residual ATP luminescence; hit rate 0.007% among 270,000; also: potency is read from the fitted curve at half-maximal effect; % is scaled to controls: 0 for no effect and ±100 for the full control effect
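Luminescence from leftover ATP (Ultra-Glo luciferase/luciferin) served as read-out after a 1 h room-temperature reaction of 5 nM GALK with 35 uM ATP and 100 uM galactose.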
ASM inhibitor = Inhibitors of Secretory Acid Sphingomyelinase (S-ASM): qHTS | Sphingomyelin phosphodiesterase (Homo sapiens), P17405 | placental ASM, HMU-PC fluorogenic substrate, 60 min | Potency, µM (series often up to 57.5 µM), for the others: top-dose activity change, negative = inhibition, actives largely listed as inhibitors | hit rate 0.006% among 340,000; also: potency is read from the fitted curve at half-maximal effect
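Human placenta-derived ASM preincubated with compound 10 min at room temperature, then reacted with 9 uM (final) fluorogenic HMU-PC substrate for 60 min at 37 C. Stop solution raises pH to 10; fluorescence read at Ex 386/Em 447 nm.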
MLL CXXC FP-Fl = qHTS Fluorescence Polarization (FP) Assay for Inhibitors of MLL CXXC domain - DNA interaction: Fluorescein FP | Potency, µM (doses to about 345 µM), inactives show top-dose activity change, negative = inhibition, usual class: inhibitors | MLL CXXC-DNA binding, fluorescein FP | shares compounds with CXXC DNA block | AID 624160, 2012 | hit rate 70% among 200; also: potency is read from the fitted curve at half-maximal effect; nearly all actives have a fitted effect of over 80% in size
MLL CXXC TxRed = qHTS Fluorescence Polarization (FP) Assay for Inhibitors of MLL CXXC domain - DNA interaction: Texas Red FP; shares compounds with CXXC DNA block; MLL CXXC-DNA binding, Texas Red fluorescence polarization; Potency, µM (doses to about 345 µM), inactives show top-dose activity change, negative = inhibition, actives largely listed as inhibitors; hit rate 40% among 200; also: potency is read from the fitted curve at half-maximal effect; % is scaled to controls: 0 for no effect and ±100 for the full control effect; nearly all actives have a fitted effect of over 75% in size
MLL CXXC TRF = qHTS Fluorescence Polarization (FP) Assay for Inhibitors of MLL CXXC domain - DNA interaction: HTRF Assay. shares compounds with CXXC DNA block. MLL CXXC-DNA binding, HTRF, biochemical. Potency, µM (titrated, usually from 172 µM), inactives show at the top dose activity change, negative = inhibition, actives largely listed as inhibitors. hit rate 30% among 210. AID 624162, 2012; also: % is scaled to controls: 0 for no effect and ±100 for the full control effect; nearly all actives have a fitted effect of over 80% in size
An asterisk follows results filed as active; i = inactive; ? = inconclusive; . = not tested or not shown; ! = not confirmed by another sample; [ ] = remark or other dose. The sample as a whole holds a higher share of hits than the screen did. Unless noted, calls follow the shape of the dose curve; as a rule, active = well fitted curve in the direction sought with a large enough effect; inconclusive = small, poorly fitted or top-dose-only effect, or another doubt; inactive = no such curve, though single readings can be large; an effect the other way counts as inactive or inconclusive.

SMILES | CXXC DNA block | Menin-MLL FL inh | Menin-MLL TR inh | GALK inh | ASM inhibitor | MLL CXXC FP-Fl | MLL CXXC TxRed | MLL CXXC TRF
O=S(=O)(/C=C/C=C/S(=O)(=O)c1ccccc1)c1ccccc1 | . | . | . | . | -1% | . | . | .
O=C1/C(=N\S(=O)(=O)c2cccs2)C([n+]2ccc(CCCc3ccccc3)cc2)=C([O-])c2ccccc21 | -29% | -19 | . | 2% | -2% | . | . | .
CCN(CC)CCN1C(=O)c2cccc3cc(N)cc(c23)C1=O | 35µM* | ? | 1% | 0% | -11% | 89µM* | ? | 97%
CCCC(=O)OC[C@@H](OC(=O)CCC)[C@@H](OC(=O)CCC)[C@H](Cn1c2nc(=O)[nH]c(=O)c-2nc2cc(C)c(C)cc21)OC(=O)CCC | ? | ? | -21% | . | . | 14µM* | ? | 23%
COc1cc(/C=C2/C(=O)NN(c3ccc(C)c(Cl)c3)C2=O)cc([N+](=O)[O-])c1O | ? | 1 | ? | . | 5% | 80µM* | 113µM* | 33%
Cc1ccc(C(=O)Nc2ccc(S(=O)(=O)O)c3cc(S(=O)(=O)O)cc(S(=O)(=O)O)c23)cc1NC(=O)c1cccc(NC(=O)Nc2cccc(C(=O)Nc3cc(C(=O)Nc4ccc(S(=O)(=O)O)c5cc(S(=O)(=O)O)cc(S(=O)(=O)O)c45)ccc3C)c2)c1 | 7.9µM* | 11 | 57% | . | . | 20µM* | 22µM*! | 4.9µM*
Nc1cc2c3c(cccc3c1)C(=O)N(CCN1CCCC1)C2=O | 7.9µM* | ? | -17% | 3% | -9% | 142µM* | ? | 87%
CCC1OC2(C)OC(=N)C1(C#N)C(C#N)(C#N)C2c1ccccc1 (stereo not given) | 10% | 2 | -7% | 2% | i | . | . | .
CSCC[C@H](NC(=O)[C@@H]1CCCN1C(=O)[C@H](CCCN=C(N)N)NC(=O)[C@H](CC(C)C)NC(=O)[C@@H]1CCCN1C(=O)[C@@H](NC(=O)[C@@H](N)CCC(N)=O)C(C)C)C(=O)N[C@H](C(=O)N[C@@H](Cc1ccc(O)cc1)C(=O)N[C@@H](CCCCN)C(=O)O)[C@@H](C)O | . | -6 | -4% | . | . | . | . | .
COc1cc(C=C2C(=O)c3ccccc3C2=O)cc(OC)c1OC | 35µM* | ? | 14% | -4% | -3% | 45µM* | 142µM* | 97µM*
Cc1cc2nc3c(=O)[nH]c(=O)nc-3n(CC(O)C(O)C(O)CO)c2cc1C (stereo not given) | . | ? | -2% | . | . | . | . | .
N#CC(C#N)=C1C=C2C=C(N3CCOCC3)CCC2CC1 (stereo not given) | ? | ? | 8% | -1% | 33% | . | . | .
O=C(O)c1ccc(S(=O)(=O)/N=C2\C=C(Nc3ccccc3F)C(=O)c3ccccc32)cc1 | ? | -20 | ? | ? | 13% | 113µM* | 142µM* | -44%
CO[C@@H]1COC(=O)C/C=C\[C@@H](C)[C@H](OC)COC(=O)[C@H](COCc2ccccc2)NC(=O)C/C=C\[C@H]1C | . | -1[11.7 µM] | 0%[11.7 µM] | . | . | . | . | .
CCC12OC(=N)C(C#N)(C1C)C(C#N)(C#N)C(c1ccccc1)O2 (stereo not given) | 20µM* | -3 | -6% | 0% | i | 13µM* | 22µM* | 32%
O=C(O)c1ccc(COc2ccccc2C=C2C(=O)c3ccccc3C2=O)cc1 | 18µM* | 4 | 27% | -5% | 3% | 18µM* | 56µM* | 77µM*
CC(C)[C@@H]1[C@H]2CC[C@H](C2)[C@H]1N | . | -16 | ? | . | . | . | . | .
O=C1NN(c2ccccc2)C(=O)/C1=C/c1ccc(-c2ccc(C(=O)O)cc2)o1 | 32µM* | 22 | ? | -3% | 10% | 89µM* | 142µM* | ?
CC(=O)[C@]1(O)Cc2c(O)c3c(c(O)c2[C@@H](O[C@H]2C[C@H](N)[C@H](O)[C@H](C)O2)C1)C(=O)c1ccccc1C3=O | ? | ? | ? | . | -12% | 2µM* | 100µM* | 117%
CCOC(=O)/C(C#N)=C1\SS/C(=C(/C#N)C(=O)OCC)S1 | 18µM* | ? | ? | -3% | . | 25µM* | 63µM* | 4.9µM*
CC1=NN(c2ccccc2)C(=O)/C1=C/c1ccc(-c2ccc(C)c(C(=O)O)c2)o1 | . | . | . | . | -5% | . | . | .
Cc1ccc(C2OC34CCCCCC3C(C#N)(C(=N)O4)C2(C#N)C#N)cc1 (stereo not given) | 7.9µM* | -4 | -9% | 0% | i | 12% | ? | 34%
COc1cccc2c1C(=O)c1c(O)c3c(c(O)c1C2=O)C[C@@](O)(C(C)=O)C[C@@H]3O[C@H]1C[C@H](N)[C@H](O)[C@H](C)O1 | 10µM* | ? | ? | . | -19% | 5.6µM* | 11µM* | 376%
COCCCNc1c2c3c(cccc3[nH]c1=O)C(=O)c1ccccc1-2 | ? | ? | 32µM* | 0% | 0% | 0.56µM* | 63µM* | 25%
COc1ccccc1C(=O)NC(=O)CSc1ccc(C)c(C)c1 | . | . | . | . | 13% | . | . | .
SMILES | CXXC DNA block | Menin-MLL FL inh | Menin-MLL TR inh | GALK inh | ASM inhibitor | MLL CXXC FP-Fl | MLL CXXC TxRed | MLL CXXC TRF
CNCC(=O)NC(CCCN=C(N)N)C(=O)NC(C(=O)NC(Cc1ccc(O)cc1)C(=O)NC(C(=O)NC(Cc1cnc[nH]1)C(=O)N1CCCC1C(=O)NC(C)C(=O)O)C(C)C)C(C)C (stereo not given) | 11% | -1 | 4% | . | . | . | . | .
Cc1ccc(NC(=O)COc2cccc(/C=C3\SC(=S)N(CCC(=O)O)C3=O)c2)cc1Cl | -24% | 4 | . | 0% | ? | . | . | .
COC(=O)c1sccc1NC(=O)Nc1ccc(C(C)=O)cc1 | -10% | . | . | 2% | -2% | . | . | .
O=C1NN(c2ccccc2)C(=O)/C1=C\c1ccc2c(c1)OCO2 | ? | 2 | 9% | -1% | 2% | 28µM* | ? | 0%
COc1ccc([N+](=O)[O-])c2c1CCN2C(=O)CC[C@H](N)C(=O)O | . | ? | 12%[24.8 µM] | . | . | . | . | .
CC(=O)[C@]1(O)Cc2c(O)c3c(c(O)c2[C@@H](O[C@H]2C[C@H](N)[C@H](O)[C@H](C)O2)C1)C(=O)c1c(O)cccc1C3=O | ? | ? | ? | . | . | 6.3µM* | 22µM* | 255%
COC(=O)c1c(C)[nH]c(C)c1-c1ccc(C)cc1 | ? | 5 | -1% | -1% | -2% | 18µM* | ? | -8%
